# Screens deposited in PubChem by National Center for Advancing Translational Sciences (NCATS).
# PLK1 PBD block = PLK1 (human) polo-box domain binding inhibition. 2.8% of 360,000 active. Plk1 PBD binding of FITC phosphopeptide, fluorescence polarization. Potency, µM, for inactives: max response, negative = inhibition, hits mostly inhibitors. AID 720504. P53350; further: potency means the concentration at half of the fitted maximal effect; series mostly up to about 57 µM; on the % scale 0 is the no-effect control and ±100 the full control effect; nearly all actives have a fitted effect of over 65% in size
# HP1b chromo inh = HP1-beta chromodomain-methylated histone interaction inhibition | P83916 | Potency, µM (top dose mostly 114 µM), without a hit: at the highest dose activity change, negative = inhibition, usual class: inhibitors | AlphaScreen HP1-beta / biotin-H3K9me3 peptide binding | 0.56% of 390,000 active; further: potency means the concentration at half of the fitted maximal effect; nearly all actives have a fitted effect of over 70% in size
#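 HP1-beta protein (50 nM final) preincubated 30 min at room temperature with biotinylated H3(1-18)K9me3 peptide (50 nM) in PBS pH 7.4, 0.01% Tween-20, then compound added for 30 min. AlphaScreen streptavidin donor/nickel chelate acceptor beads (10 ug/mL final), 30 min dark, luminescence read.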
# G9a block = G9a (human) methyltransferase inhibition; Potency, µM (top dose mostly 102 µM), for inactives: at the highest dose activity, negative = inhibition, hits mostly inhibitors; G9a H3K9 monomethylation, AlphaScreen, 2 h; 8.8% of 350,000 active; Q96KQ7; AID 504332; further: potency means the concentration at half of the fitted maximal effect; on the % scale 0 is the no-effect control and ±100 the full control effect; nearly all actives have a fitted effect of over 75% in size
#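 Compounds were preincubated with 20 nM G9a for 15 min, after which biotinylated H3K9 peptide (500 nM) and SAM (20 uM) started a 2 h room-temperature reaction. Monomethylated product was quantified by antibody-based AlphaScreen chemiluminescence.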
# PI5P4Ka inh = inhibitors of human PI5P4K alpha; P48426; PI5P4Kalpha enzyme, ADP-Glo luminescence, 60 min; stronger effect = lower value; max response, %; 1.2% of 330,000 active; active means max response of -50% or lower; inconclusive means between -30% and -50%; inactive means -30% or higher; further: value at the top dose of about 77 µM; on the % scale 0 is the no-effect control and ±100 the full control effect
#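 qHTS, 1536-well: enzyme/substrate mix, compound by pin tool, 5 microM ATP final; RT 60 min; ADP-Glo reagents 1 (45 min) then 2 (30 min); luminescence.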
# BAZ2B block = blocks human BAZ2B; Q9UIF8; AlphaScreen BAZ2B-H3K14Ac peptide displacement; Potency, µM (top dose mostly 114 µM), for inactives: at the highest dose activity change, negative = inhibition, usual class: inhibitors; 4.4% of 360,000 active; further: potency means the concentration at half of the fitted maximal effect; on the % scale 0 is the no-effect control and ±100 the full control effect; nearly all actives have a fitted effect of over 60% in size
#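 Inhibition is scored as reduced AlphaScreen emission. The BAZ2B/b-H3(5-23)K14Ac complex (50 nM each) in PBS pH 7.4, 0.01% Tween-20 meets compound (up to 110 uM) for 30 min at RT before bead addition.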
# JMJD2A Tudor = blocks the human JMJD2A Tudor domain; O75164; AlphaScreen JMJD2A-Tudor / H3K4me3 peptide binding; Potency, µM (top dose mostly 114 µM), for the others: at the highest dose activity change, negative = inhibition, most hits filed as inhibitors; 4.4% of 390,000 active; AID 504339; further: potency means the concentration at half of the fitted maximal effect; on the % scale 0 is the no-effect control and ±100 the full control effect; nearly all actives have a fitted effect of over 50% in size
# An asterisk follows results filed as active; ? = inconclusive; / = no result given; [ ] = dose if it differs, or a comment. This is a sample that favours compounds with a hit; in the whole collection about 12% have one here. Unless noted, the call rests on the fitted dose curve; in most records, active means well fitted curve in the direction sought with a large enough effect; inconclusive means small, poorly fitted or top-dose-only effect, or another doubt; inactive means no such curve, though single readings can be large; an effect the other way counts as inactive or inconclusive.
SMILES,PLK1 PBD block,HP1b chromo inh,G9a block,PI5P4Ka inh,BAZ2B block,JMJD2A Tudor
S=c1[nH]c2cnc(Cl)nc2[nH]1,24µM*,2%,/,?,/,40µM*
Nc1nc(Cl)nc2ccc(Br)cc12,17µM*,22%,-6%[59 µM],-15,0%,-23%
CCOc1ccc(N2Cc3ccccc3C2)cc1,-12%,15%,2.5µM*,-11,/,-22%
Cc1oc(C(=O)O)cc1COc1ccc2c3c(c(=O)oc2c1C)CCC3,-9%,17%,50µM*,3,13µM*,2%
CC(=O)N1CCN(c2ccccc2NC(=O)COc2cc(C)cc(C)c2)CC1,?,5%,-5%[59 µM],2,-3%,50µM*
CCN(Cc1cccs1)c1ncnc2ccc(-c3ccc4c(c3)OCO4)cc12,/,/,/,/,/,-1%
COCCNC(=S)NNc1ccccc1[N+](=O)[O-],15µM*,?,?,?,50µM*,?
O=c1cnc2cnc(N3CCNCC3)nc2n1Cc1ccc(F)cc1,/,/,7%[0.501 µM],/,/,/
Clc1ccccc1OCCCCn1ccnc1,-5%,11%,4%[59 µM],/,-4%,-23%
COc1ccccc1CNC(=O)CN1C(=O)CSc2c1c(C)nn2-c1ccccc1,/,25%,1%[59 µM],/,-2%,-8%
COc1ccc(-c2noc(-c3ccc(NCc4ccccc4OC)c([N+](=O)[O-])c3)n2)cc1,/,43%,?,/,2%,-34%
CC(=O)Nc1ccc(NC(=S)Nc2ccc(F)cc2)cc1,-10%,17%,2%,4,-13%,-11%
COc1ccc(-c2cn3c(C)c(C(=O)NCCN4CCOCC4)sc3n2)cc1,-4%,1%,40µM*,3,?,?
CCC(=O)Nc1ccc(C(=O)COC(=O)CCN2C(=O)C3CC=CCC3C2=O)cc1 (centres undefined),-15%,-10%,50µM*,-11,13%,-23%
O=C(O)/C=C\C(=O)NNC(=O)c1cc(-c2ccccc2)n[nH]1,-11%,20%,/,?,28µM*,25µM*
CCNC(=O)CSc1nc2sccc2c(=O)n1-c1ccccc1,-13%,40%,7%,?,6%,-12%
O=S(=O)(Nc1ccccc1Cl)c1cc(NC(=S)NCCN2CCOCC2)ccc1Cl,-29%,10%,-19%[59 µM],-7,-21%,-30%
Cc1cccc(NC(=O)CSCC(=O)N2CCN(C(=O)c3ccco3)CC2)c1,0%,26%,3%[12.7 µM],8,7%,-6%
COc1ccc(NC(=O)Cn2cc(S(=O)(=O)c3ccccc3)c(=O)c3cc(C)ccc32)cc1Cl,/,18%,-2%[59 µM],/,-10%,-20%
O=[N+]([O-])c1ccccc1Nc1c2ccccc2nc2ccccc12,-1%,13%,9%,6,-25%,-23%
CCc1cc2c(NCc3ccco3)ncnc2s1,?,5%,45µM*,-20,56µM*,?
O=S(=O)(c1ccc2oc(=S)[nH]c2c1)N1CCOCC1,2.7µM*,-41%,1.3µM*,-69*,-38%,79µM*
CN1CCCN(CC(O)COCc2cccs2)CC1 (centres undefined),-1%,21%,40µM*,-5,12%,-12%
CCOC(=O)C(N)CSC1CC(=O)N(c2ccc(OC)cc2)C1=O (centres undefined),-11%,27%,45µM*,-3,-17%,-18%
CC(/C=C1\SC(=S)N(CCC(=O)Nc2ccccc2O)C1=O)=C\c1ccccc1,21%,16%,67%,-9,1%,-26%
SMILES,PLK1 PBD block,HP1b chromo inh,G9a block,PI5P4Ka inh,BAZ2B block,JMJD2A Tudor
COc1ccc(CN(C(=O)/C=C/c2ccco2)C2CCS(=O)(=O)C2)cc1OC (centres undefined),-18%,23%,40µM*,-2,?,-15%
COc1ccc(NC(=O)CCC(=O)NCc2ccco2)c([N+](=O)[O-])c1,9%,30%,16%[59 µM],-3,-36%,2%
CC(C)n1nnc2cc(C(=O)O)ccc21,/,/,29%[59 µM],/,/,/
COCC(=O)N1CCC2(CCCN(Cc3nccs3)C2)CC1,/,/,3%[12.7 µM],/,/,/
Cc1cc(C)c2cc3c(N)c(C(=O)Nc4c(C)[nH]c(=O)[nH]c4=O)sc3nc2c1,12%,89%,-15%,-23,50µM*,?
CC(=O)N1CCC(C(=O)N2c3ccccc3N=C(c3ccc(C(F)(F)F)cc3)C2C(=O)NC(C)(C)C)CC1 (centres undefined),-5%,/,/,-1,/,/
Nc1cc(Cl)cc2c1-c1ccc(Cl)cc1C2,-4%,4%,/,-8,/,-28%
O=C(Nc1ccc(F)c(Cl)c1)c1ccc2c(Cl)c3c(nc2c1)CCCC3,/,22%,-30%[59 µM],/,1%,-5%
COc1cccc(-c2csc(NC(C)=O)n2)c1,?,-11%,10µM*,-16,5%,-8%
CC(=O)NCCC(=O)N(C)CC1CCN(CCc2cccc(C(F)(F)F)c2)CC1,21µM*,23%,66%,-14,-29%,?
COc1ccc(CCNC(=O)Cn2nc(C)c3c(C)n(-c4ccc(C)cc4)nc3c2=O)c(OC)c1,/,11%,?,/,50µM*,?
COc1ccc(C(C)(C)C)cc1NC(=O)COC(=O)c1ccc([N+](=O)[O-])o1,30µM*,?,40µM*,0,?,20µM*
Cc1nc2c3ccccc3nc(NNC(=O)CCC(=O)NCCN3CCN(c4ccccc4F)CC3)n2n1,30µM*,20%,10%,3,-7%,-35%
COc1ccc(CNC(=O)CCNS(=O)(=O)c2cc(Br)cnc2N)cc1,3.4µM*,24%,-4%,?,-17%,?
O=C(CC[C@H]1O[C@@H](n2ccc(=O)[nH]c2=O)[C@H](O)[C@@H]1O)N[C@H](Cc1ccccc1)C(=O)NCCCc1ccccc1,-4%,/,/,-2,/,/
COc1ccc(C2C=C(c3ccc(C)c(C)c3)Nc3ncnn32)c(OC)c1OC (centres undefined),-13%,47%,50µM*,-6,-24%,-27%
C(=N\n1c2ccccc2c2ccccc21)/c1ccccc1,2%,44%,19%[59 µM],33,23%,-4%
O=C(Nc1nc(-c2ccccc2)cs1)c1cccc([N+](=O)[O-])c1,-9%,-26%,32µM*,/,40µM*,?
O=S(=O)(c1ccc(OC(F)(F)F)cc1)N1CCN(c2nc(-c3cccs3)nc3ccccc23)CC1,/,38%,/,/,/,0%
